Experimental findings from PubChem BioAssay are described below.

Entries with a potency or affinity are not part of this list. The source made the active and inactive calls. No cut-off is given here; in the data, nearly all actives have IC50 up to about 0.91 µM.

Chain of Calcium-dependent protein kinase 4 (Plasmodium falciparum (isolate 3D7)) (Q8IBS5 whole entry, looked up): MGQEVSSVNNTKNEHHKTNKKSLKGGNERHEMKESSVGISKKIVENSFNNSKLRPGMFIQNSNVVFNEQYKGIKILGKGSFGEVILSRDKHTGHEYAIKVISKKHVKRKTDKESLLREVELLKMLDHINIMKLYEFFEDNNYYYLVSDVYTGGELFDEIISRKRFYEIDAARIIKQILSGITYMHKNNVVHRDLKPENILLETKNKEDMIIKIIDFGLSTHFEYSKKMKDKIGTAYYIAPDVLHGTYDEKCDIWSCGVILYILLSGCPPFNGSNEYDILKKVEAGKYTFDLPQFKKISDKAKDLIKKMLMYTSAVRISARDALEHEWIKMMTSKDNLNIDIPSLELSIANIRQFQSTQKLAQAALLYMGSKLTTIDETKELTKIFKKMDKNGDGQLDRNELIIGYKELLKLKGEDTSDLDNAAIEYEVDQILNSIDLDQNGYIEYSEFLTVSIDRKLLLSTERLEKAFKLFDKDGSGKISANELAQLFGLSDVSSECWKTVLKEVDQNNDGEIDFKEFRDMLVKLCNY

The assay concerns the target Calcium-dependent protein kinase 4 (Plasmodium falciparum (isolate 3D7)) (UniProt Q8IBS5). Nature of the assay: PfCDPK4 kinase inhibitors, biochemical, TCAMS library (AID 1159588). To be noted: recombinant PfCDPK4, Kinase-Glo ATP depletion luminescence.
With `Cc1cc(OCCN2CCCCC2)ccc1NC(=O)c1cccc2c(=O)n(Cc3ccc(Cl)cc3)cnc12`, the result was inactive.
Regarding `COc1ccc(CNCc2ccccc2)cc1-c1ccc(S(=O)(=O)NCCN2CCCC2)c(C)c1`, the result was inactive.
For `COc1cc2ncnc(Nc3ccc(OCc4ccccc4)c(C(F)(F)F)c3)c2cc1OC` the value was “inactive”.
For `c1cc(CNC2Cc3ccccc3C2)cc(-c2cnc(N3CCNCC3)nc2)c1`, the result was inactive.
With `COc1ccc(NC(=O)[C@H](CC(C)C)Nc2cc(C)nc(Nc3ccccc3)n2)cc1`, the outcome was inactive.
For `O=C(Nc1cccc(-c2ccc(NCCCN3CCCC3)nc2)c1)c1ccccc1` the value was “inactive”; for `CNC(=S)NN=C(C)c1ccccn1`, “inactive”.
Consider `CCN(CC)CCN(Cc1ccc(-c2ccc(C(F)(F)F)cc2)cc1)C(=O)Cn1c(CCc2c(F)cc(F)cc2F)nc(=O)c2ccccc21`, for which the result was inactive.
The value for `Cc1cc(NCCC(=O)Nc2ccccc2)nc(NCCOc2ccccc2)n1` was “inactive”; that for `CCOC(=O)c1[nH]c2ccc(F)cc2c1NC(=O)CN1CCN(c2cccc(C(F)(F)F)c2)CC1` was “inactive”; that for `C=CCOc1ccc2ccccc2c1CNCCCCCCNCc1c(OCC=C)ccc2ccccc12` was “inactive”.
For `Cc1cc(N2CCOCC2)nc(Nc2ccc(NC(=O)Nc3ccc(F)cc3)cc2)n1` the value was “inactive”.
For `CC(C)CNCc1cccc(-c2cccc(CN(CCN(C)C)C(=O)Nc3ccccc3)c2)c1` the value was “inactive”; for `CC(C)(C)NCC(O)COc1ccc(Cl)cc1C1=NNC(=O)CC1` (stereo not given), “inactive”; for `Cc1cc(CNCCCCCCNCc2ccc(Cl)cc2)ccc1O`, “inactive”.
As for `CC(=O)Nc1ccc(CNCCc2ccc(NC(=O)c3cc(Cl)cc(Cl)c3)cc2)cc1`, the result was inactive.
The value for `NS(=O)(=O)c1cccc(-c2ccc3nccc(-c4cccc(S(N)(=O)=O)c4)c3c2)c1` was “inactive”.
With `CC(=O)Nc1ccc(C(=O)Nc2cccc(-c3ccc(-c4nc5ccc(C(F)(F)F)cc5[nH]4)s3)c2)cn1`, the outcome was inactive.
For `COC(=O)c1cccc(CN(CCC(O)(C(F)(F)F)C(F)(F)F)C(=O)CC2CCCC2)c1` the value was “inactive”; for `Cc1cc(C2CCN(CCCCNC(=O)c3ccc(NC(=O)c4ccc(Cl)cc4)cc3)CC2)c(C)cc1OCc1ccccn1`, “inactive”; for `CC(=O)Nc1ccc(C(=O)Nc2ccc(-c3cccc(-c4nc5ccc(C(F)(F)F)cc5[nH]4)c3)cc2)cn1`, “inactive”.
For `Cc1cccc2[nH]c(-c3cccc(-c4ccc(NC(=O)Nc5cccc(C#N)c5)cc4)c3)nc12` the value was “inactive”; for `CN(C)CCN1CCN(CCCN2c3ccccc3Sc3ccc(C(F)(F)F)cc32)CC1`, “inactive”; for `COc1cc(C)nc2ccc(NC(=O)COCC(=O)Nc3ccc4nc(C)cc(OC)c4c3)cc12`, “inactive”.
Turning to `Cc1nnc(N2C(=N)SC(=Cc3ccc(-c4ccc(OC(F)(F)F)cc4)o3)C2=O)s1`, the result was inactive.
For `CCCNC(=O)c1cncc(-c2ccc(CNCCCc3ccccc3)cc2)c1` the value was “inactive”; for `CC(C)CCN(Cc1cncn1Cc1cccc(C(F)(F)F)c1)C(=O)c1cncc(-c2ccccc2)c1`, “inactive”.
For `COc1ccc(CNCc2ccc(F)cc2)cc1-c1cccc(S(=O)(=O)NCCN2CCCC2)c1` the value was “inactive”; for `CN(C)c1ccc(-c2csc(C(=O)NC3CCN(Cc4ccc(C(C)(C)C)cc4)C3)c2)cc1` (stereo not given), “inactive”; for `Cc1ccc(S(=O)Cc2ccc(Cl)cc2)cc1` (stereo not given), “inactive”.
For `CCN(CC)CCNC(=O)c1ccc(NC(=O)c2cc3c(C)nn(-c4ccc(Cl)cc4)c3s2)cc1` the value was “inactive”; for `Cc1cccc(CN2CCCN(Cc3ccc(C(=O)Nc4ccc(Cl)cc4)cc3)CC2)c1`, “inactive”.
Take `OC(CNCc1ccccc1OCc1ccccc1)c1cccc(C(F)(F)F)c1` (stereo not given): the result was inactive.
For `CS(=O)(=O)CCNCc1ccc(-c2ccc3c(Nc4ccc(Cl)cc4F)ccnc3c2)o1` the value was “inactive”; for `CC1(C)N=C(N)N=C(N)N1OCc1nc(N)nc(Nc2ccccc2)n1`, “inactive”.
The value for `CCCCCCNC(=O)c1nn(CCN2CCC(N3CCCC3)CC2)cc1-c1ccc(Cl)c(Cl)c1` was “inactive”.
For `Cc1cccc(-c2nn(-c3ccccc3)c3[nH]c(=O)c(CNC4CCCC4)cc23)c1` the value was “inactive”; for `O=C(NC1CCN(c2ccnc3ccccc23)C1)c1cccc(C(F)(F)F)c1` (stereo not given), “inactive”; for `CSc1cccc(NC(=O)c2cc3ccccc3oc2=O)c1`, “inactive”.
With `Cc1cc(Nc2cc(Cl)cc(Cl)c2)nc(N)n1`, the outcome was inactive.
